Screens deposited in PubChem BioAssay by National Center for Advancing Translational Sciences (NCATS).
Hits are enriched below; roughly 10% of the tested compounds scored in any of these assays.
HEK cytotox: Cytotoxic Profiling in HEK 293 Cell Line of Diverse Libraries Using Quantitative High-Throughput Screening; HEK 293 viability, ATP luminescence (CellTiter-Glo), 48-72 h; Potency, µM (titrated, usually from 115 µM), without a hit: at the top dose activity change, negative = cytotoxicity, most hits filed as inhibitors; hit rate 6.6% among 94,000; further: nearly all actives have a fitted effect of over 60% in size
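HEK 293 cells at 250 cells/well were exposed to compounds by pintool transfer for 48 or 72 hr at 37 degree Celsius, 5% CO2. Viability was read as ATP-coupled luminescence with CellTiter-Glo after 10 min at room temperature.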
NIH3T3 tox: Cytotoxic Profiling in NIH 3T3 Cell Line of Diverse Libraries Using Quantitative High-Throughput Screening | NIH 3T3 viability, CellTiter-Glo ATP luminescence, 48-72 h | Potency, µM (series often up to 96.7 µM), for inactives: at the top dose activity change, negative = cytotoxicity, usual class: inhibitors | hit rate 4.3% among 94,000 | AID 1345082, 2018; further: nearly all actives have a fitted effect of over 55% in size
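Luminescent ATP readout (CellTiter-Glo, 10 min RT) after 48 or 72 hr compound exposure of NIH 3T3 cells seeded at 400 cells/well in 1536-well format; quantitative HTS.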
NPR1 antag: Natriuretic polypeptide receptor (hNpr1) antagonism - Primary qHTS. Atrial natriuretic peptide receptor 1 (Homo sapiens), P16066. HEK293 hNpr1 GloSensor cGMP, ANP-stimulated luminescence. Potency, µM (titrated, usually from 46.3 µM), without a hit: top-dose activity change, negative = inhibition, most hits filed as inhibitors. hit rate 1.6% among 76,000. AID 1347048, 2019; calls by dose curve; further: nearly all actives have a fitted effect of over 60% in size
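Compound pre-incubated 30 min at room temperature on GloSensor-loaded HEK293 cells stably carrying hNpr1 and the pGS-40F cGMP biosensor. Stimulation uses hNppA at 0.1 nM final; luminescence is taken at baseline and 20 min post-agonist.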
GPT2 inh: Primary qHTS assay for inhibitors of Glutamate pyruvate transaminase 2 (GPT2). Alanine aminotransferase 2 (Homo sapiens), Q8TD30. Recombinant GPT2, coupled pyruvate oxidase/HRP Amplex Red fluorescence. Potency, µM (series often up to 57.7 µM), inactives show at the highest dose activity change, negative = inhibition, hits mostly inhibitors. hit rate 0.25% among 100,000; further: nearly all actives have a fitted effect of over 60% in size
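Inhibition is scored from Amplex Red fluorescence generated when pyruvate oxidase and HRP act on pyruvate released by GPT2. Reactions contain 10ng/uL enzyme, 250uM a-KG and 2mM L-alanine and run 30 min at room temperature.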
FLuc inh: Firefly luciferase inhibition profiling of diverse chemical library using quantitative high-throughput screening; Luciferin 4-monooxygenase (Photinus pyralis), P08659; purified P. pyralis luciferase, luminescence, biochemical; Potency, µM (series often up to 115 µM), actives largely listed as inhibitors; hit rate 2.5% among 76,000; further: nearly all actives have a fitted effect of over 65% in size
Target sequence (P08659 whole entry, looked up): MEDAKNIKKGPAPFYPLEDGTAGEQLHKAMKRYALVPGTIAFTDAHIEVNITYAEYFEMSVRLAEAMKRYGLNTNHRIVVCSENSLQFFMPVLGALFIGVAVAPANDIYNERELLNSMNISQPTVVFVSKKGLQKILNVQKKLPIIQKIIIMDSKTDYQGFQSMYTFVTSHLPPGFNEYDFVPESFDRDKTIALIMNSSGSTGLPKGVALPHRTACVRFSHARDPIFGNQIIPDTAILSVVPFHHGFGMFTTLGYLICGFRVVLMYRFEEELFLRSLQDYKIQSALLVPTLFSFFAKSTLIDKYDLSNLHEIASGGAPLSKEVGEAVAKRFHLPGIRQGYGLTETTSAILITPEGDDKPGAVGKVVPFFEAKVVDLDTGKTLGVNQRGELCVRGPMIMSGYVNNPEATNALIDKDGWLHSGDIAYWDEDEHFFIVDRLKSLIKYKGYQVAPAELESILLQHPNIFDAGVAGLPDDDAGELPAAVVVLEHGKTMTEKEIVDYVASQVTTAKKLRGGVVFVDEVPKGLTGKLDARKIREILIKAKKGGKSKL
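FLuc 10nM, D-luciferin 10uM, ATP 10uM, Mg acetate 10mM, Tris acetate pH 7.5, Tween/BSA; cpd qHTS; enzyme added last; CCD luminescence.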
Starred values were filed as active, the others as inactive; i = inactive; ? = inconclusive; / = no result given; [ ] = dose if it differs, or a comment. Unless noted, the call rests on the fitted dose curve; in most records, active means well fitted curve in the direction sought with a large enough effect; inconclusive means small, poorly fitted or top-dose-only effect, or another doubt; inactive means no such curve, though single readings can be large; an effect the other way counts as inactive or inconclusive. On the % scale 0 is the no-effect control and ±100 the full control effect; potency means the concentration at half of the fitted maximal effect.

SMILES | HEK cytotox | NIH3T3 tox | NPR1 antag | GPT2 inh | FLuc inh
COc1ccc(-c2c(C(=O)NC3CCCCCC3)nc3sccn23)cc1 | 45µM* | -22% | / | 1% | /
CC(C)c1ccc(CN2CCC3(CC2)COCCN3C(=O)OCc2ccccc2)cc1 | 50µM* | 35µM* | ? | i | i
O=C(NC1CCN(c2nccc(Nc3ccccc3F)n2)CC1)c1cccc(Cl)c1 | ? | 32µM* | / | i | /
CN(Cc1ccc(C2CCCCO2)s1)CC1CCN(CCc2ccc(F)cc2)CC1 (stereo not given) | 45µM* | ? | -6% | i | i
COc1ccc(CNC(=O)C2CCCN(c3nccc(Nc4ccc(C)cc4)n3)C2)cc1 (stereo not given) | 10µM* | ? | / | i | /
Cc1cccc(CNC(=O)CCC2CCN(S(=O)(=O)c3ccccc3)CC2)c1 | ? | -27% | -6% | -9% | i
O=C1NC2(CCCN(Cc3ccsc3)C2)COc2ccccc21 (stereo not given) | 79µM* | 40µM* | -21%[70.6 µM] | i | i
CCN1c2cc(C(=O)Nc3ccc(OC)c(OC)c3)ccc2C(=O)N2CCCCCC21 (stereo not given) | 45µM* | ? | -30% | 1% | i
Cc1csc(NC(=O)c2nc3c(o2)CCN(CC2CCCC2)CC3)n1 | ? | ? | -3%[70.6 µM] | 4%[88.5 µM] | 28µM*
CNC(=O)CCn1ncc2cc(OCc3ccccc3-c3ccc(F)c(Cl)c3)ccc21 | 100µM* | 79µM* | ? | 2%[88.5 µM] | ?
CC(C)NC(=O)C1CCN(c2nccc(Nc3ccccc3Cl)n2)CC1 | ? | ? | / | i | /
N#Cc1cccc(CN2CCc3nc(C(=O)NCC4CC4)oc3CC2)c1 | ? | ? | -24%[70.6 µM] | -2%[88.5 µM] | i
COc1ccc(C(=O)N2CCCC(c3nc(CCOCC4CCCC4)no3)C2)cc1F (stereo not given) | 45µM* | ? | ? | 2% | i
O=C(COc1ccccc1)N1CCOCC12CCN(Cc1ccccc1)CC2 | 45µM* | ? | 3%[70.6 µM] | ? | i
O=C1c2cnc(-c3ccccc3C(F)(F)F)nc2OCCN1Cc1ccccc1 | ? | -29%[138 µM] | -1%[70.6 µM] | -12%[88.5 µM] | i
Cn1cnc(S(=O)(=O)N2CCOc3ccc(CN4CCc5ccccc5C4)cc3C2)c1 | -26% | -15% | 0% | i | i
COc1ccc(-c2nc3cc(C(=O)N4CCOCC4)ccc3o2)cn1 | 0% | -23% | / | -14% | /
O=C1NC2(CCN(CC3CCCCC3)CC2)COc2ccccc21 | 35µM* | 79µM* | 4%[70.6 µM] | i | i
COc1ccc(C(=O)N[C@H]2CO[C@H]3[C@@H]2OC[C@@H]3n2nnnc2Oc2ccc3c(c2)OCO3)cc1 | ? | -33% | ? | -4% | i
CC1=C[C@@H](CNc2ccccn2)[C@H](C(C)C)C[C@H]1Cc1nnc(-c2cncn2C)o1 | 63µM* | ? | -14%[70.6 µM] | 3%[88.5 µM] | i
O=C(NCC1Cn2cccc2CN1Cc1ccccc1)c1ccccn1 (stereo not given) | -13% | -23% | / | i | /
Cn1ccc(NC(=O)C2(C)CCCc3cnc(Nc4ccccc4)nc32)n1 (stereo not given) | ? | ? | 8%[70.6 µM] | -21%[88.5 µM] | i
O=C(c1ccco1)N1CC[C@@H]2COCCN(Cc3ccccc3)[C@@H]2C1 | -10% | -10% | -14% | i | i
CN1c2cc(C(=O)Nc3ccc(C(F)(F)F)cc3)ccc2C(=O)N2CCCCCC21 (stereo not given) | ? | ? | -22% | i | ?
CCOC(=O)c1cnc(N2CC3CCC(C2)N3CC(F)(F)F)s1 | 3% | -10% | / | 4% | /
SMILES | HEK cytotox | NIH3T3 tox | NPR1 antag | GPT2 inh | FLuc inh
COc1cccc(-c2cn3cc(C(=O)NCC4CC4)nc3s2)c1 | 71µM* | ? | / | i | /
Cc1ccc([S+](=O)([O-])NC2CCN(Cc3cccc(-c4ccc(F)c(F)c4)c3)CC2)cc1 | 22µM* | 16µM* | / | ? | /
COc1ccc(CN(C)C2CCc3nn(C)c(=O)n3CC2)cc1Cn1cccn1 (stereo not given) | 0% | -16% | -1% | -10% | i
Cc1nc2c(c(-c3ccc(O)cc3)n1)CCN(C(=O)c1ccccc1)CC2 | -16% | -22% | / | i | /
CCS[C@H]1CCN2C(=O)c3cc(-c4ccc(F)cc4F)ccc3NC(=O)[C@H]12 | 56µM* | ? | ? | -4%[88.5 µM] | i
Cc1cccc(-c2nc(CN3CCC(C(=O)NCCc4noc(-c5ccncc5)n4)CC3)c(C)o2)c1 | -22% | -22% | / | 0% | /
COc1ccccc1CN1CCCC12Cc1ccccc1CNC2=O (stereo not given) | -11% | -12% | / | -15% | /
Cc1noc(C)c1-c1cc2cc(CN(C)C)oc2c(NCc2cccc(F)c2)n1 | ? | ? | -2%[70.6 µM] | i | i
CC1(COCC2CC2)COc2ccc(C(=O)Nc3ccc4[nH]ccc4c3)cc2N1 (stereo not given) | ? | 45µM* | ? | -8%[88.5 µM] | 16µM*
Cc1ccc(NC(=O)N2C[C@@H](Oc3cccnc3)C[C@H]2C(=O)N2CCCC2)cc1C | -1% | ? | 0% | -12% | i
CCC(NC(=O)c1ccc2nc(-c3ccc(F)cc3)cn2c1)c1ncc(C)[nH]1 (stereo not given) | ? | ? | -6% | i | 7.9µM*
O=C(NCc1cc(F)cc(F)c1)C1CCN(C(=O)c2ncn3c2COC(c2ccc(F)cc2)C3)CC1 (stereo not given) | -19% | 0% | -1% | i | ?
COc1ccccc1C(=O)N1CC(Oc2ccc(F)cc2C)C1 | 71µM* | ? | 15%[70.6 µM] | 2%[88.5 µM] | i
CCCn1cc(-c2ccnc(NCc3cccc(C)c3)n2)c(C)n1 | ? | ? | 8% | i | i
Cn1ccc(CN2CCn3c(nn(-c4ccc(F)cc4F)c3=O)C2)c1 | ? | -15% | -30% | -13% | i
COc1cccc(CN2CCc3c(cc(C(=O)Nc4ccccc4)n3C)C2)c1 | 45µM* | ? | -26% | ? | 16µM*
CC1(C(=O)NCCOc2ccccc2)CCCc2cnc(Nc3cccnc3)nc21 (stereo not given) | 100µM* | ? | -16%[70.6 µM] | 2%[88.5 µM] | i
CC(C)n1cnnc1-c1nn(C)c2c1CN(C(=O)c1ccc(F)cc1)CC2 | i | ? | / | i | /
Cc1noc(-c2ccc(OC3CN(C(=O)NCc4ccccc4)C3)cc2)n1 | ? | ? | ? | -2% | i
COc1ccc(CNC(=O)N2CCC(c3noc(-c4ccccc4)n3)C2)cc1 (stereo not given) | 45µM* | ? | ? | i | i
CCC(CC)C(=O)Nc1ccc([C@@H](O)[C@H]2COCC(=O)N2Cc2ccccc2OC)cc1 | -26% | -14% | 0% | -5% | i
